NFkB binder – binders of NF-kB p50 subunit, primary screen, biochemical, small molecule microarray, anti-His fluorescence. calls only. anti-His fluorescence binding. 1.3% of 17,000 active. AID 624139, 2012. Nuclear factor NF-kappa-B p105 subunit (Homo sapiens), P19838;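 active = spot fluorescence over background significantly raised, with a chance value under 7% in all four replicate spots of the compound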;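 also: probe protein is his-tagged human p50 processed subunit at 1 µg/ml; raw spot fluorescence signals with no normalization applied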
STAT3 binder – STAT3 binders, primary screen, biochemical, small molecule microarray, single point, set 2; Signal transducer and activator of transcription 3 (Homo sapiens), P40763; His-STAT3 binding, anti-His fluorescence; calls only; 0.2% of 17,000 active; AID 624138, 2012;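 active = compounds whose four printed spots each show fluorescence over background unusually high for their array block, chance value under 7%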
Target sequence (P40763 whole entry, looked up): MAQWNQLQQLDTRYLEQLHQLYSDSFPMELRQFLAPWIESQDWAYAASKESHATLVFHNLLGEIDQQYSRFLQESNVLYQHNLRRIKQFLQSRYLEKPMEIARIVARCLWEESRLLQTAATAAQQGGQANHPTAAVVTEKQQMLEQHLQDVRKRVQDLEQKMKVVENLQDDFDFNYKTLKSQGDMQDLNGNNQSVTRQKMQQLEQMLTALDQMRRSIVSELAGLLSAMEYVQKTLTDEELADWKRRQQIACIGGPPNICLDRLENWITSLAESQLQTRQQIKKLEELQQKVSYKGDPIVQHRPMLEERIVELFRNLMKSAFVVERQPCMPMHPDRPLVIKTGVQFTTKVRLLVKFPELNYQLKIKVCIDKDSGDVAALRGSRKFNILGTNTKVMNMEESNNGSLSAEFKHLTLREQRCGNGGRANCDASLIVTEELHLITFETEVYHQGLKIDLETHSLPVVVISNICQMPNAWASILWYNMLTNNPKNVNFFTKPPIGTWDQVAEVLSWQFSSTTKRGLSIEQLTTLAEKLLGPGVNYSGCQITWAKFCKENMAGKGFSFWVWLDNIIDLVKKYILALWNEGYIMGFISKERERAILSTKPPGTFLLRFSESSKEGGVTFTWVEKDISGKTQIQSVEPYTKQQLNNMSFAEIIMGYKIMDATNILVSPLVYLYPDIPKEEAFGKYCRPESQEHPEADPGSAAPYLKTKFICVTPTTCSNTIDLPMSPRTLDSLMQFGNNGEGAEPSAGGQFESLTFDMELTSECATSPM
p53 mut binder – binders of human mutant p53, primary screen, biochemical, small molecule microarray, anti-GST fluorescence. AID 624136, 2012. calls only. small molecule microarray binding. 0.4% of 17,000 active. mutant tumor protein p53 (GST-tagged), Homo sapiens;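 active = compounds whose four printed spots each glow above background more than chance allows, each with a p-value under 7%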
Myc binder – binders of human c-Myc, primary screen, biochemical, small molecule microarray, anti-His fluorescence; Myc proto-oncogene protein (Homo sapiens), P01106; AID 624141, 2012; calls only; 1.5% of 17,000 active; His-c-Myc binding;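 active = spot fluorescence over background with P-value below 7% in all four replicate spots, showing protein binding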;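 also: score is binary with 100 for all four spots passing and 0 otherwise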
* = called active by the depositor; i = inactive; . = no result given; + = active, no number. This is a sample that favours compounds with a hit; in the whole collection about 2.5% have one here.

SMILES | NFkB binder | STAT3 binder | p53 mut binder | Myc binder
O=C(CSc1ccc([N+](=O)[O-])cn1)N1CCc2ccccc21 | i | i | i | i
CC(C)OC(=O)c1cn(Cc2c(F)cccc2F)c2sc(-c3ccc(NC(=O)C(C)C)cc3)c(CN(C)Cc3ccccc3)c2c1=O | + | i | i | +
COC(=O)C(CC#Cc1ccc2c(c1)[C@]1(C(=O)N2)[C@H](c2ccc(OCCO)cc2)N2[C@H](c3ccccc3)[C@H](c3ccccc3)OC(=O)[C@H]2[C@@H]1C(N)=O)C(=O)OC | i | i | i | i
Cc1noc(C)c1NC(=O)N(C)C[C@@H]1OCCCC[C@@H](C)Oc2ccc(NS(C)(=O)=O)cc2C(=O)N([C@H](C)CO)C[C@@H]1C | i | i | i | i
Cc1ccc(-c2nc3ccccc3[nH]2)cc1NC(=O)C(C)Oc1ccc(Cl)cc1Cl (configuration not stated) | i | i | i | i
Cc1ccc(S(=O)(=O)N2CCC[C@H]2Cn2cc(CN3C(=O)COC[C@H]3c3ccccc3)nn2)cc1 | i | i | + | i
C[C@@H]1O[C@@H](Oc2ccc(-c3coc4cc(O[C@@H]5O[C@@H](C)[C@H](O)[C@@H](O)[C@H]5O)ccc4c3=O)cc2)[C@H](O)[C@H](O)[C@H]1O | i | i | i | i
COCCOC(=O)N1C(=O)[C@@]2(c3ccccc31)[C@H](C(=O)N1CCN(c3ncccn3)CC1)[C@H]1C(=O)O[C@H](c3ccccc3)[C@H](c3ccccc3)N1[C@@H]2c1ccc(OCCO)cc1 | i | i | i | i
CSc1cccc(NC(=O)CN(C)S(=O)(=O)c2ccc3ccccc3c2)c1 | i | i | i | i
C[C@H](CO)N1C[C@H](C)[C@@H](CN(C)CC2CCCCC2)OCCCC[C@H](C)Oc2ccc(NC(=O)Nc3cccc4ccccc34)cc2C1=O | + | i | i | i
COc1cc(OC)nc(NC(=O)CSc2nc3ccccc3s2)n1 | i | i | i | i
CC1CC(O)CC(C)(C)C1(O)/C=C/C(CO)O[C@@H]1O[C@H](CO)[C@@H](O)[C@H](O)[C@H]1O (some centres not stated) | i | i | i | i
COc1cccc(CN2CCN(C(=O)c3cc(-c4ccccn4)nc4ccc(Cl)cc34)CC2)c1 | i | i | + | i
C[C@H]1CN([C@@H](C)CO)C(=O)Cc2cc(NC(=O)Nc3ccc(F)cc3)ccc2O[C@H]1CN(C)CC1CC1 | i | + | i | i
Cc1ccc(S(=O)(=O)NC(=O)CSc2nc3ccccc3s2)cc1 | i | i | i | +
Cc1ccc(S(=O)(=O)N(C)C[C@H]2OCCCC[C@H](C)Oc3ccc(NC(=O)NC4CCCCC4)cc3C(=O)N([C@H](C)CO)C[C@H]2C)cc1 | i | i | + | +
C[C@@H]1CCCCO[C@@H](CN(C)C(=O)Nc2ccccc2)[C@H](C)CN([C@@H](C)CO)C(=O)c2cc(NC(=O)C3CCCCC3)ccc2O1 | + | i | + | +
Cn1nnnc1SCCNC/C=C/c1ccccc1 | i | i | i | +
CC(C)(C)C(=O)CSc1nnc(-c2ccco2)n1Cc1ccco1 | i | i | i | i
O=C(O)CCCC(=O)Nc1ccc(Br)cc1C(=O)O | + | i | i | +
C[C@@H]1CCCCO[C@@H](CN(C)C(=O)Nc2ccc(C(F)(F)F)cc2)[C@H](C)CN([C@@H](C)CO)C(=O)c2cc(NC(=O)c3ccncc3)ccc2O1 | + | i | i | +
COc1cc2c(cc1OC)CN(C(=O)[C@@H]1[C@H]3C(=O)O[C@H](c4ccccc4)[C@H](c4ccccc4)N3[C@H](c3ccc(OCCO)cc3)[C@@]13C(=O)Nc1ccc(C#CC4(O)CCCCCC4)cc13)CC2 | + | i | i | i
C/C=C/CC(C)C(O)C1C(=O)NC(CC)C(=O)N(C)CC(=O)N(C)C(CC(C)C)C(=O)NC(C(C)C)C(=O)N(C)C(CC(C)C)C(=O)NC(C)C(=O)NC(C)C(=O)N(C)C(CC(C)C)C(=O)N(C)C(CC(C)C)C(=O)N(C)C(C(C)C)C(=O)N1C (configuration not stated) | + | i | i | .
O=C1O[C@H](c2ccccc2)[C@H](c2ccccc2)N2[C@H]1[C@@H](C(=O)N1CCCCCCC1)[C@]1(C(=O)Nc3ccc(C#CC4(O)CCCCCC4)cc31)[C@H]2c1ccc(OCCO)cc1 | + | i | + | +
CCC(Sc1nncn1C)C(=O)Nc1ccc([N+](=O)[O-])cc1 (configuration not stated) | i | i | i | i
SMILES | NFkB binder | STAT3 binder | p53 mut binder | Myc binder
Cc1noc(C)c1NC(=O)N(C)C[C@@H]1Oc2ccc(NC(=O)Nc3cccc4ccccc34)cc2C(=O)N([C@@H](C)CO)C[C@H]1C | i | i | i | i
C[C@H]1CN([C@@H](C)CO)C(=O)c2cccc(NC(=O)c3ccncc3)c2O[C@@H]1CN(C)C(=O)Nc1ccc(C(F)(F)F)cc1 | i | i | i | i
CC(C)NC(=O)N(C)C[C@H]1OCCCC[C@H](C)Oc2ccc(NC(=O)Nc3ccc(C(F)(F)F)cc3)cc2C(=O)N([C@H](C)CO)C[C@H]1C | + | i | i | i
C=C1CC[C@@]2(OC1)O[C@H]1CC3[C@@H]4CC=C5C[C@H](O[C@@H]6OC[C@H](O)[C@H](O)[C@H]6O[C@@H]6O[C@@H](C)[C@H](O)[C@@H](O)[C@H]6O)C[C@@H](O)[C@]5(C)C4CC[C@]3(C)[C@H]1[C@@H]2C (some centres not stated) | + | i | i | +
NC(=O)CN(c1cc(Cl)ccc1Cl)S(=O)(=O)c1ccccc1 | i | i | i | i
CC(C)NC(=O)Nc1ccc2c(c1)C(=O)N([C@@H](C)CO)C[C@H](C)[C@@H](CN(C)S(=O)(=O)c1ccccc1)OCCCC[C@@H](C)O2 | + | i | i | +
COc1ccc(Cl)cc1NC(=S)NCCn1cc(Cl)cn1 | i | i | i | +
C[C@H]1CN([C@@H](C)CO)C(=O)c2cccc(NC(=O)NC3CCCCC3)c2O[C@@H]1CN(C)C(=O)Nc1ccc(F)cc1 | i | i | i | i
O=C(CSc1nc(O)cc(=O)n1-c1ccccc1)N1CCc2ccccc21 | i | i | + | i
CCCN(C)C[C@@H]1OCCCC[C@@H](C)Oc2ccc(NC(=O)Nc3ccc(F)cc3)cc2C(=O)N([C@H](C)CO)C[C@H]1C | + | i | i | i
O=C1NC(=O)c2cc(Nc3ccc(F)cc3)c(Nc3ccc(F)cc3)cc21 | i | i | + | i
COc1ccc(S(=O)(=O)N(C)C[C@H]2Oc3ccc(NC(=O)Nc4ccc(C(F)(F)F)cc4)cc3CC(=O)N([C@H](C)CO)C[C@H]2C)cc1 | i | i | i | +
CC(C)NC(=O)N(C)C[C@@H]1OCCCC[C@H](C)Oc2ccc(NC(=O)Nc3ccc(C(F)(F)F)cc3)cc2C(=O)N([C@@H](C)CO)C[C@@H]1C | + | i | i | +
C[C@@H]1CCCCO[C@@H](CN(C)Cc2ccc(C(=O)O)cc2)[C@@H](C)CN([C@H](C)CO)C(=O)c2cc(NC(=O)Nc3ccc(F)cc3)ccc2O1 | i | i | i | i
C[C@@H]1CCCCO[C@@H](CN(C)Cc2ccccc2)[C@H](C)CN([C@@H](C)CO)C(=O)c2cc(NC(=O)CCCN(C)C)ccc2O1 | i | i | i | i
O=C(Nc1ccccc1)C1=C[C@H](c2ccc(C(F)(F)F)cc2)C[C@H](OCCCCO)O1 | i | i | i | i
